Measured values as given in PubChem BioAssay (NCATS).
Inconclusive results are not listed. The source made the active and inactive calls. The call rests on the fitted dose curve; in most records, active means well fitted activation curve with a large enough effect; inconclusive means small, poorly fitted or top-dose-only effect; inactive means no such curve, though single readings can be large or run the other way.

biological target: Arylsulfatase A (Homo sapiens) (UniProt P15289); assay: qHTS screen for enhancers of Arylsulfatase A (ASA1): LOPAC Validation Assay (AID 720538); settings: ASA enzyme activity, LOPAC qHTS enhancer assay; series mostly up to 57.5 µM; activity change, positive = activation: at the top concentration; on activity change, positive = activation: 0% is about no effect
Text: Lysosomal storage diseases (LSDs) are caused by genetic mutations in genes encoding proteins important for normal lysosomal function. In affected patients, symptoms are usually not manifested unless the mutations result in more than 90% reduction of enzymatic activity of a specific lysosomal enzyme. […] Small molecules could function as enzyme enhancement agents by binding to and stabilizing mutant misfolded proteins in the endoplasmic reticulum (ER), allowing them to evade the ER associated degradation (ERAD), and eventually reach the lysosome. Moreover, small molecules is hypothesized to be able to enhance the residual activity of deficient lysosomal enzyme by either interacting directly with the mutant enzyme or indirectly by acting in different cellular pathways; resulting to increased levels of the mutant and partially functional protein in the lysosomal compartment.
A cell based assay in 1536 well plate format was developed to evaluate activity of the lysosomal sulfatase ASA1 enzyme. ASA1 is deficient in metachromatic leukodystrophy (MLD), an LSD characterized by progressive neurodegeneration for which specific treatment is not available. Compounds that are active may therefore have some therapeutic application for this disease. This assay was used to validate the ASA1 qHTS using the Sigma LOPAC library. In this assay increase in signal = enhanced ASA1 activity. Activation is the desired outcome for this assay.
NIH Chemical Genomics Center [NCGC]
NIH Molecular Libraries Probe Centers Network [MLPCN]
Assay Submitter (PI): Gustavo Maegawa, Johns Hopkins University School of Medicine
[2] Gieselmann V, et al. Acta Paediatr Suppl. 2008; 97: 15-21
Four microliter (~8,000 cells/well) of SV40-transformed skin fibroblasts from an MLD patient (ASA-I179S) were seeded into a 1,536 solid white plate. Cells were left to adhere for 6 hrs, followed by addition of 23 nL of compounds. Cells were incubated with compounds for 48h at 37 degree C and 5% CO2. Four microliter of 1 mM pNCS substrate/lysis buffer (0.5mM pNCS final concentration) was added and incubated for 14h at room temperature. To stop the reaction, […] of 5 N of NaOH (1N NaOH final concentration) was then added and fluorescence was measured using the ViewLux plate reader (Ex=525 nm; Em=598 nm).

Chain of Arylsulfatase A (Homo sapiens) (P15289 whole entry, looked up): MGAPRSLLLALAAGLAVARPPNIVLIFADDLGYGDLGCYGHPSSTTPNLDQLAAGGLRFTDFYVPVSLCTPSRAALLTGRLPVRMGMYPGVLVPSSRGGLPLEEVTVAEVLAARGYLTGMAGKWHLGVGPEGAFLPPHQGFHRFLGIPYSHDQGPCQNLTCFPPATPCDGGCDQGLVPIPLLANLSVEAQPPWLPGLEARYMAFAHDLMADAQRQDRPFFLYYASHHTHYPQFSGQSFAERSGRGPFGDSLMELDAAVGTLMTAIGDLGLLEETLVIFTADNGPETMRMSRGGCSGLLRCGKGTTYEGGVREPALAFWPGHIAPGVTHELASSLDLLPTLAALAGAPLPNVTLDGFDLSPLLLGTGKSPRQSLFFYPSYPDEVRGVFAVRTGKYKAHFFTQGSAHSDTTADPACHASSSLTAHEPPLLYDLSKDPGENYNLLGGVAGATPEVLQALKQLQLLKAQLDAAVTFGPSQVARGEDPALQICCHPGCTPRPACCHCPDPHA

Row | SMILES | activity change, positive = activation | outcome
1 | Nc1ncnc2n[nH]c(Nc3ccc(F)cc3)c12 | -0.864% (inactive) | –
2 | CCN(CC)CCNC(=O)c1ccc(NS(C)(=O)=O)cc1 | – | inactive
3 | O=C1NC(=O)/C(=C/c2ccc3c(c2)OC(F)(F)O3)S1 | -34.8% (inactive) | –
4 | O=[N+]([O-])c1ccc(-c2nc(-c3ccc(F)cc3)c(-c3ccncc3)[nH]2)cc1 | -1490% (inactive) | –
5 | COc1ccccc1N1CCN(CCN2C(=O)CC3(CCCC3)CC2=O)CC1 | – | inactive
6 | Cc1nn(-c2ccccc2)c(C)c1/C=N/N1CCN(Cc2ccccc2)CC1 | -0.263% (inactive) | –
7 | O=C1NC(c2cccc([N+](=O)[O-])c2)=CCN1c1ccccc1O | -19% (inactive) | –
8 | C[N+](C)(C)CCO | – | inactive
9 | CN(C)c1cc2c(Nc3ccc4c(cnn4Cc4ccccc4)c3)ncnc2cn1 | -65.2% (inactive) | –
10 | N[C@@H](Cn1ccc(=O)c(O)c1)C(=O)O | – | inactive
11 | COC(=O)C1=CO[C@@H](O)[C@@H]2C(CO)=CC[C@H]12 | -541% (inactive) | –
12 | NC(N)=NCCCCN=C(N)N | -37.5% (inactive) | –
13 | Clc1ccc2c(c1)N=C(N1CCNCC1)c1ccccc1N2 | – | inactive
14 | CC(C)N(CCC(=O)c1ccc2ccccc2c1)Cc1ccccc1 | -1.71% (inactive) | –
15 | Cn1cnc2c(NCc3ccccc3)nc(NCCO)nc21 | -34.9% (inactive) | –
